Reference: PubChem BioAssay AID1159580 (chemical genetic matrix, 2015)
The whole screen tested about 5,500 compounds, of which about 2,000 (36%) were called active. Inconclusive results (about 18%) are left out. Rule as the data show it: active = normalized growth mostly below about 0.91 (no sharp cut-off); inconclusive = no clear call, values can overlap the other calls; inactive = mostly above about 0.92. Some of the results follow.

Test: chemical genetic growth profiling, strain panel (AID 1159580);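 also: tested at 20 µM; growth read once vehicle control cultures reached saturation at 30 °C; 1 = growth at the plate median or of vehicle wells; lower values mean less growth of the strain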
Settings: growth OD

Measured: normalized growth

OC[C@H]1O[C@@H](O[C@H]2[C@H](O)[C@@H](O)[C@@H](O)O[C@@H]2CO)[C@H](O)[C@@H](O)[C@@H]1O
inactive: S. cerevisiae deletion strains, locus YJR075W, strain HOC1, stronger effect = lower value 1.02 | S. cerevisiae deletion strains, locus YKL009W, strain mrt4, stronger effect = lower value 1.1 | S. cerevisiae deletion strains, locus YKL068W, stronger effect = lower value 1 | S. cerevisiae deletion strains, locus YKL085W, strain MDH1 (second series), stronger effect = lower value 1.04 | S. cerevisiae deletion strains, locus YKL085W, strain MDH1, stronger effect = lower value 1.04 | S. cerevisiae deletion strains, locus YKL160W, strain elf1, stronger effect = lower value 1.02 | S. cerevisiae deletion strains, locus YKL190W, strain CNB1, stronger effect = lower value 1.01 | S. cerevisiae deletion strains, locus YKR001C, strain vps1, stronger effect = lower value 1.02 | S. cerevisiae deletion strains, locus YKR026C, strain gcn3, stronger effect = lower value 0.992 | S. cerevisiae deletion strains, locus YKR091W, strain srl3, stronger effect = lower value 1 | S. cerevisiae deletion strains, locus YLL001W, strain dnm1, stronger effect = lower value 0.98 | S. cerevisiae deletion strains, locus YLL026W, stronger effect = lower value 0.994 | S. cerevisiae deletion strains, locus YLL041C, strain sdh2, stronger effect = lower value 1.02 | S. cerevisiae deletion strains, locus YLR027C, strain aat2, stronger effect = lower value 1.01 | S. cerevisiae deletion strains, locus YLR039C, strain RIC1, stronger effect = lower value 1.11 | S. cerevisiae deletion strains, locus YLR058C, strain SHM2, stronger effect = lower value 1.02 | S. cerevisiae deletion strains, locus YLR102C, strain apc9, stronger effect = lower value 1.02 | S. cerevisiae deletion strains, locus YLR113W, strain HOG1, stronger effect = lower value 1.06 | S. cerevisiae deletion strains, locus YLR221C, strain rsa3, stronger effect = lower value 0.98 | S. cerevisiae deletion strains, locus YLR258W, strain gsy2, stronger effect = lower value 1.01 | S. cerevisiae deletion strains, locus YLR262C, strain YPT6 (second series), stronger effect = lower value 1.04 | S. cerevisiae deletion strains, locus YLR262C, strain YPT6, stronger effect = lower value 1.05 | S. cerevisiae deletion strains, locus YLR268W, strain sec22, stronger effect = lower value 1.04 | S. cerevisiae deletion strains, locus YLR320W, strain mms22, stronger effect = lower value 0.997 | S. cerevisiae deletion strains, locus YLR330W, strain CHS5, stronger effect = lower value 1.02 | S. cerevisiae deletion strains, locus YLR342W, strain FKS1 (second series), stronger effect = lower value 1.09 | S. cerevisiae deletion strains, locus YLR342W, strain FKS1, stronger effect = lower value 1.01 | S. cerevisiae deletion strains, locus YLR357W, strain rsc2, stronger effect = lower value 0.975 | S. cerevisiae deletion strains, locus YLR370C, strain arc18, stronger effect = lower value 1.01 | S. cerevisiae deletion strains, locus YLR371W, strain rom2, stronger effect = lower value 1.01 | S. cerevisiae deletion strains, locus YLR384C, strain iki3, stronger effect = lower value 0.992 | S. cerevisiae deletion strains, locus YLR418C, strain cdc73, stronger effect = lower value 0.975 | S. cerevisiae deletion strains, locus YML016C, strain PPZ1, stronger effect = lower value 1.01 | S. cerevisiae deletion strains, locus YML032C, strain rad52, stronger effect = lower value 1 | S. cerevisiae deletion strains, locus YML120C, strain ndi1, stronger effect = lower value 1.01 | S. cerevisiae deletion strains, locus YML124C, strain tub3, stronger effect = lower value 1.01 | S. cerevisiae deletion strains, locus YMR058W, strain fet3, stronger effect = lower value 1 | S. cerevisiae deletion strains, locus YMR078C, strain ctf18, stronger effect = lower value 1.01 | S. cerevisiae deletion strains, locus YMR125W, strain sto1, stronger effect = lower value 0.993 | S. cerevisiae deletion strains, locus YMR129W, stronger effect = lower value 1.01 | S. cerevisiae deletion strains, locus YMR205C, strain PFK2, stronger effect = lower value 1.01 | S. cerevisiae deletion strains, locus YMR223W, strain ubp8, stronger effect = lower value 0.993 | S. cerevisiae deletion strains, locus YMR231W, strain pep5, stronger effect = lower value 0.992 | S. cerevisiae deletion strains, locus YMR263W, strain SAP30, stronger effect = lower value 1.01 | S. cerevisiae deletion strains, locus YMR307W, strain GAS1, stronger effect = lower value 1.07 | S. cerevisiae deletion strains, locus YNL067W, strain RPL9B, stronger effect = lower value 1.02 | S. cerevisiae deletion strains, locus YNL071W, strain lat1, stronger effect = lower value 1.02 | S. cerevisiae deletion strains, locus YNL153C, strain GIM3, stronger effect = lower value 1.01 | S. cerevisiae deletion strains, locus YNL183C, strain NPR1, stronger effect = lower value 0.968 | S. cerevisiae deletion strains, locus YNL209W, strain ssb2, stronger effect = lower value 1.01 | S. cerevisiae deletion strains, locus YNL233W, strain BNI4, stronger effect = lower value 1.01 | S. cerevisiae deletion strains, locus YNL248C, strain rpa49, stronger effect = lower value 0.98 | S. cerevisiae deletion strains, locus YNL250W, strain rad50, stronger effect = lower value 1.03 | S. cerevisiae deletion strains, locus YNL271C, strain bni1, stronger effect = lower value 1.02 | S. cerevisiae deletion strains, locus YNL298W, strain CLA4, stronger effect = lower value 0.999 | S. cerevisiae deletion strains, locus YNL307C, strain MCK1, stronger effect = lower value 1.02 | S. cerevisiae deletion strains, locus YNL322C, strain KRE1 (second series), stronger effect = lower value 0.996 | S. cerevisiae deletion strains, locus YNL322C, strain KRE1, stronger effect = lower value 1.02 | S. cerevisiae deletion strains, locus YNR049C, strain mso1, stronger effect = lower value 0.998 | S. cerevisiae deletion strains, locus YNR052C, strain pop2, stronger effect = lower value 1.01 | S. cerevisiae deletion strains, locus YOL006C, strain TOP1, stronger effect = lower value 1.15 | S. cerevisiae deletion strains, locus YOL012C, strain htz1 1.74 | S. cerevisiae deletion strains, locus YOL147C, strain pex11, stronger effect = lower value 1.01 | S. cerevisiae deletion strains, locus YOR001W, strain rrp6, stronger effect = lower value 0.988 | S. cerevisiae deletion strains, locus YOR061W, strain CKA2, stronger effect = lower value 1.03 | S. cerevisiae deletion strains, locus YOR069W, strain VPS5, stronger effect = lower value 1.01 | S. cerevisiae deletion strains, locus YOR070C, strain gyp1, stronger effect = lower value 1 | S. cerevisiae deletion strains, locus YOR080W, strain dia2, stronger effect = lower value 0.988 | S. cerevisiae deletion strains, locus YOR083W, strain WHI5, stronger effect = lower value 1.06 | S. cerevisiae deletion strains, locus YOR106W, strain vam3, stronger effect = lower value 1.04 | S. cerevisiae deletion strains, locus YOR136W, strain idh2, stronger effect = lower value 1.01 | S. cerevisiae deletion strains, locus YOR144C, strain elg1, stronger effect = lower value 1 | S. cerevisiae deletion strains, locus YOR184W, strain ser1, stronger effect = lower value 1.02 | S. cerevisiae deletion strains, locus YOR231W, strain MKK1, stronger effect = lower value 1 | S. cerevisiae deletion strains, locus YOR265W, strain rbl2, stronger effect = lower value 1 | S. cerevisiae deletion strains, locus YOR270C, strain vph1, stronger effect = lower value 1.13 | S. cerevisiae deletion strains, locus YOR290C, strain snf2, stronger effect = lower value 1.03 | S. cerevisiae deletion strains, locus YOR316C, strain cot1, stronger effect = lower value 1.02 | S. cerevisiae deletion strains, locus YPL051W, strain arl3, stronger effect = lower value 0.992 | S. cerevisiae deletion strains, locus YPL078C, strain atp4, stronger effect = lower value 1.01 | S. cerevisiae deletion strains, locus YPL106C, strain sse1, stronger effect = lower value 1.02 | S. cerevisiae deletion strains, locus YPL240C, strain hsp82, stronger effect = lower value 1 | S. cerevisiae deletion strains, locus YPL241C, strain CIN2, stronger effect = lower value 1 | S. cerevisiae deletion strains, locus YPL256C, strain CLN2, stronger effect = lower value 0.975 | S. cerevisiae deletion strains, locus YPR119W, strain clb2, stronger effect = lower value 1.01 | S. cerevisiae deletion strains, locus YPR141C, strain kar3, stronger effect = lower value 1 | S. cerevisiae deletion strains, locus YPR163C, strain tif3, stronger effect = lower value 1 | S. cerevisiae deletion strains, locus YPR167C, strain met16, stronger effect = lower value 1.02 | S. cerevisiae deletion strains, strain wtn01, stronger effect = lower value 1.06 | S. cerevisiae strains, strain wild type, stronger effect = lower value 1.02
